Measured values published in the supplement of paper PMC10720658.
Where a name gives a salt, the structure may show the parent alone. ± gives the standard deviation of the averaged measurements.

Test system: AEK1 (Tb927.3.2440)
Assay: percent reduction in TR-FRET probe signal relative to DMSO control; higher = stronger displacement of ATP-site probe (binding)
Conditions: 1 µM; incubation time 1 h

Structure (SMILES) | percent reduction in TR-FRET probe signal [%]
Cc1ccc(Nc2nccc(N(C)c3ccc4c(C)n(C)nc4c3)n2)cc1S(N)(=O)=O [Pazopanib HCl] | 3.07 ± 12
CN(c1ncccc1CNc1nc(Nc2ccc3c(c2)CC(=O)N3)ncc1C(F)(F)F)S(C)(=O)=O.O=S(=O)(O)c1ccccc1 | 37.1 ± 14
COc1cc(-c2cc(-c3ccc(N4CCNCC4)cc3)cnc2C)cc(OC)c1OC | -4.94 ± 0.48
O=C(/C=C/c1ccc(O)c(O)c1)c1ccc(O)cc1O [Butein] | 4.05 ± 5.4
CCn1c(=O)c(-c2ccc(-c3cncs3)cc2Cl)cc2cnc(Nc3ccc(N4CCN(C)CC4)cc3)nc21 | 43.6 ± 6.3
CO[C@H]1C[C@@H]2CC[C@@H](C)[C@@](O)(O2)C(=O)C(=O)N2CCCC[C@H]2C(=O)O[C@H]([C@H](C)C[C@@H]2CC[C@H](n3cnnn3)[C@H](OC)C2)CC(=O)[C@H](C)/C=C(\C)[C@@H](O)[C@@H](OC)C(=O)[C@H](C)C[C@H](C)/C=C/C=C/C=C/1C [Zotarolimus(ABT-578)] | -16.6 ± 5
CN1CCC(COc2cnc(-c3cccc(Cn4nc(-c5cccc(C#N)c5)ccc4=O)c3)nc2)CC1 | 6 ± 15
Cc1cnc(NC(=O)Nc2cc(Br)c(C)cc2OC[C@@H]2CNCCO2)cn1 | 9.29 ± 6.3
Cc1nc(Nc2ncc(C(=O)Nc3c(C)cccc3Cl)s2)cc(N2CCN(CCO)CC2)n1 [Dasatinib] | 10.6 ± 19
C=CCc1ccc(O)c(-c2ccc(O)c(CC=C)c2)c1 [Honokiol] | 1.65 ± 8.9
C[C@@H](N)[C@H]1CC[C@H](C(=O)Nc2ccncc2)CC1.Cl.Cl | 2.66 ± 6.8
COc1ccc(COc2cc3oc(=O)c4cc(C(C)O)ccc4c3cc2OC)cc1 (configuration not stated) [Palomid 529 (P529)] | -5.44 ± 9.3
C=CC(=O)Nc1cccc(Nc2nc(Nc3ccc(NC4CN(CCF)C4)cc3OC)ncc2C(F)(F)F)c1 | -12.2 ± 9.2
COCCOc1cnc2ccn([C@H](C)c3nnc4c(F)cc(-c5cnn(C)c5)cn34)c(=O)c2c1 | 5.44 ± 17
N#CCNC(=O)c1ccc(-c2ccnc(Nc3ccc(N4CCOCC4)cc3)n2)cc1 | 16.3 ± 16
COc1cc(Nc2nc3ccccc3nc2NS(=O)(=O)c2ccc(NC(=O)c3ccc(C)c(OC)c3)cc2)cc(OC)c1 | 18.9 ± 14
Cc1cc(C(=O)NOCCO)c(Nc2ccc(I)cc2F)n(C)c1=O | 4.03 ± 2.7
CC(C)(C#N)c1ccc(N2C(=O)OCc3cnc4ccc(-c5cnc6ccccc6c5)cc4c32)cc1 | -6.23 ± 1.2
OCCn1cc(-c2cnc3nnn(Cc4ccc5ncccc5c4)c3n2)cn1 | -2.19 ± 3.1

Structure (SMILES) | percent reduction in TR-FRET probe signal [%]
Cc1cc([C@@H](C)Nc2ccccc2C(=O)O)c2nc(N3CCOCC3)cc(=O)n2c1 | -5.32 ± 14
Cc1ccc(C(=O)Nc2cccc(C(F)(F)F)c2)cc1Nc1nc(-c2cccnc2)nc2c1cnn2C | 1 ± 8.4
COc1nccc(-c2c(-c3ccc(F)cc3)ncn2[C@H]2CC[C@H](O)CC2)n1 | -2.94 ± 9.9
CN(C)Cc1cccc(N/C(=C2\C(=O)Nc3cc(C(=O)N(C)C)ccc32)c2ccccc2)c1 | -0.927 ± 9.6
CCN1CCN(Cc2ccc(C(=O)Nc3ccc(C)c(Oc4ccc5c(c4)CC(=O)N5)c3)cc2C(F)(F)F)CC1 | -7.33 ± 8.7
NC1(C(=O)N[C@@H](CCO)c2ccc(Cl)cc2)CCN(c2ncnc3[nH]ccc23)CC1 | 3.79 ± 1.4
COc1cc2ncnc(Nc3cccc(Cl)c3F)c2cc1OC(=O)N1CCN(C)C[C@H]1C | 9.77 ± 13
O=C(NCc1ccccc1)c1csc(Nc2ccncn2)n1 [Thiazovivin] | 10.4 ± 11
C#Cc1cccc(Nc2ncnc3cc(OC)c(OCCCCCCC(=O)NO)cc23)c1 | -2.76 ± 13
CN1CCN(CCOc2cc(OC3CCOCC3)c3c(Nc4c(Cl)ccc5c4OCO5)ncnc3c2)CC1 [Saracatinib (AZD0530)] | 11.4 ± 13
CCCCCCCCCCCCCCCCOP(=O)([O-])OCC[N+](C)(C)C [Miltefosine] | 4.96 ± 18
C[C@@H]1COC(Nc2ccc3ncnc(Nc4ccc(OCc5nccs5)c(Cl)c4)c3c2)=N1 [Varlitinib] | 11.3 ± 2.9
COc1cc2nccc(Oc3ccc(NC(=O)NC4CC4)c(Cl)c3)c2cc1C(N)=O [Lenvatinib (E7080)] | 1.41 ± 13
O=c1sn(-c2cccc3ccccc23)c(=O)n1Cc1ccccc1 [Tideglusib] | -35 ± 6.7
C=CC(=O)Nc1ccc2ncnc(Nc3cccc(Br)c3)c2c1 | 12 ± 5.5
CN(c1ncccc1CNc1nc(Nc2ccc3c(c2)CC(=O)N3)ncc1C(F)(F)F)S(C)(=O)=O | 46.8 ± 0.66
O=C(/C=C/c1ccc2ccccc2n1)c1ccncc1 | -6.28 ± 6
Cc1nc(NC(=O)N2CCC[C@H]2C(N)=O)sc1-c1ccnc(C(C)(C)C(F)(F)F)c1 | 0.68 ± 7.1
